Source: PubChem BioAssay (NCATS)
Inconclusive results are not listed. A call without a number means that no potency is given here. Activity calls are given as the source filed them. Calls come from the whole dose curve; as a rule, active = well fitted activation curve with a large enough effect; inconclusive = small, poorly fitted or top-dose-only effect; inactive = flat fitted curve, though single readings scatter.

The molecules below were run against Cellular tumor antigen p53 (Homo sapiens) (UniProt P04637) (assay: Primary qHTS for small molecule compounds that upregulate eGFP-tagged delta133p53alpha (in C-terminal) cells. (AID 2060324)). Conditions: NCI-H358 delta133p53alpha-eGFP (C-terminal tag), GFP fluorescence imaging, 24 h; series mostly up to 57.5 µM.
Chain of Cellular tumor antigen p53 (Homo sapiens) (P04637 whole entry, looked up): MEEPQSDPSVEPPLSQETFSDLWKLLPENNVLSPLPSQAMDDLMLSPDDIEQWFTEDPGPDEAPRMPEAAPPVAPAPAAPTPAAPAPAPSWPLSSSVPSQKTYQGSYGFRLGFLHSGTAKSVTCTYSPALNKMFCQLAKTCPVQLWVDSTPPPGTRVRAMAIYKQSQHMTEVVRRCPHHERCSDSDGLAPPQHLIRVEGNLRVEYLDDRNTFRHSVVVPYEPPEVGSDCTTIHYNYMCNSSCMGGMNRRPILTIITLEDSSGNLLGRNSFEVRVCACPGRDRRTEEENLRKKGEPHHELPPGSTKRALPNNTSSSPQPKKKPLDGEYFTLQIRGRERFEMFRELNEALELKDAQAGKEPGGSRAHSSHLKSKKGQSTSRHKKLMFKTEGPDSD
Excerpt: Assay Development and Screening Technology
National Center for Advancing Translational Sciences (NCATS),
National Institute of Health (NIH), Rockville, Maryland
Cellular senescence (CS) is one of the hallmarks of aging and age-related diseases. Senescent cells are characterized by an irreversible growth arrest, an increase in senescence-associated beta-galactosidase (SA-beta-gal) activity and p16INK4a expression, an activation of the DNA damage response pathways, and the emergence of a senescence-associated secretory phenotype (SASP).
Delta133p53alpha, a human/primate-specific p53 protein isoform, delays or inhibits the induction of CS and SASP in various types of human cells, including progeria-derived fibroblasts, primary normal astrocytes, and CD8+ T lymphocytes. Induction of delta133p53alpha with small molecule compounds may provide therapeutic opportunities for inhibition of senescence/SASP-associated pathologies in progeria syndromes, astrocyte-mediated neuroprotection in neurodegenerative diseases, and possibly prevention and treatment of a wider range of senescence- and aging-associated diseases.
Here we report the development and validation of a cell-based quantitative high throughput screening (qHTS) assay in 1,536-well format. This qHTS assay uses the NCI-H358 cell line with doxycycline-inducible expression of enhanced green fluorescent protein (eGFP)-tagged delta133p53alpha, which allows efficient and highly quantitative measurement of the protein levels.
PROTOCOL TABLE (as described by Inglese J, Shamu CE and Guy RK. 2007)
SEQUENCE No. (e.g., 1, 2, 3, etc.); […] (e.g., Cells, Incubation, Reagent, etc.); VALUE; DESCRIPTION.
1; Cells; 4uL; 800 doxycycline treated cells / well in doxycycline-free media, 1536-well black, clear-bottom low base Aurora microplates.
2; Compounds; 23 nL; Kalypsis pin tool (Wako) equipped with 1536-well pin heads, 5-azacytidine positive control.
3; Incubation; 24 hr; 37C, 5% CO2; 95% relative humidity.
4; Aspiration; 1x; BioTek EL406 washer dispenser (Agilent).
5; Fixing; 3.5% paraformaldehyde, BioTek EL406 washer dispenser (Agilent).
6; Washing; 1x PBS; BioTek EL406 washer dispenser (Agilent).
7; Nuclei staining; 1:1000 dilution of Hoechst 33342 (Thermofisher), BioTek EL406 washer dispenser (Agilent).
8; Incubation; 20 min; in the dark at room temperature.
9; Washing; 2x, 1x PBS (ThermoFisher), BioTek EL406 washer dispenser (Agilent).
10; Reagent; 10 uL; 1x PBS per well, sealed with clear adhesive tape.
11; Detection; Fluorescence, Acumen eX3 laser scanning cytometer (STP Labtech), GFP filters […].
NOTES (numbers refer to sequence numbers above).
1. NCI-H358 cells expressing eGFP-tagged delta133p53alpha were grown in T75 culture flasks and treated with doxycycline for 24h, at 10 ng/ml for eGFP-D133p53a cells (N-terminal cell) and 100 ng/ml for D133p53a-eGFP cells (C-terminal cells). Cells were trypsinized, counted using a Counted 3 Automated Cell Counter (Thermo Fisher), and diluted to a concentration of 200,000 cells/ml. A Multidrop Combi Reagent Dispenser (ThermoFisher) was used to dispense 800 cells/well in […] of doxycycline-free media, into 1536-well black/clear bottom low base plates (AuroraMicroplates).
2. After plating cells, 23 nl of compound library, DMSO vehicle control or positive control (5-azacytidine) were transferred by Pin Tool (Wako). The plate map layout was the same for each plate: (column 1) non-doxycycline treated cells + DMSO vehicle control; (column 2) doxycycline treated cells + DMSO vehicle control baseline; (column 3) doxycycline treated cells + positive control 57.5 uM final concentration 5-azacytidine; (column 4) doxycycline treated cells + serial dilution of 5-azacytidine, 16-point 1:2 titration spanning 1.8 nM to […] final concentration; (columns 5-48) doxycycline treated cells + titration of library compounds.
3. Cells were incubated at 37 °C, 5 % CO2, 95% RH with breathable metal lid for 24h.
4-10. […] […]
Potency is the fitted concentration of half-maximal effect.

| SMILES | Potency |
| --- | --- |
| Cc1cccc(C)c1OCC(C)N (stereo not given) | inactive |
| COc1ccc2c(c1)CCC1C2CC[C@@]2(C)C1CC[C@@H]2NCCCCCCN1C(=O)CCC1=O (stereo not given in full) | inactive |
| OC(CCN1CCCCC1)(c1ccccc1)C1CC2C=CC1C2 (stereo not given) | inactive |
| O=c1[nH]c2cc(Cl)ccc2c(O)c1-c1ccc(Oc2ccccc2)cc1 | inactive |
| O=[N+]([O-])c1ccc2c(c1)S(=O)(=O)C=C2 | 30.1 µM (active) |
| O=[N+]([O-])c1cccc2c(Br)[nH]nc12 | inactive |
| NC(=O)C1=CN(C2OC(COP(=O)(O)OP(=O)(O)OC[C@H]3O[C@@H](n4cnc5c(N)ncnc54)[C@H](OP(=O)(O)O)[C@@H]3O)C(O)C2O)C=CC1 (stereo not given in full) | inactive |
| COc1cccc2c1[C@@H]1CN(CCCCn3c(=O)[nH]c4c(sc5ncc(-c6ccccc6)nc54)c3=O)C[C@@H]1CO2 | inactive |
| C[C@H]1CC2C3CCC4=CC(=O)C=C[C@]4(C)[C@@]3(Cl)[C@@H](O)C[C@]2(C)[C@@]1(O)C(=O)CO (stereo not given in full) | inactive |
| COC(=O)[C@H](NC(=O)c1cc(-c2ccccc2)nc2ccccc12)c1ccccc1 | inactive |
| CCN(CC)CCNC(=O)c1ccc(NC(C)=O)cc1 | inactive |
| NC(=O)OCC(COC(N)=O)c1ccccc1 | inactive |
| NC(=O)c1cccc(N)c1 | inactive |
| COC(=O)[C@H]1[C@H]2C[C@@H]3c4[nH]c5cc(OC)ccc5c4CCN3C[C@H]2C[C@@H](OC(=O)c2cc(OC)c(OC)c(OC)c2)[C@@H]1OC | 26.9 µM (active) |
| CC(=O)N[C@H](C(=O)O)C(C)(C)SN=O | inactive |
| Cc1ccc([N+](=O)[O-])cc1S(=O)(=O)N(C)C | inactive |
| O=C(c1ccccc1)c1ccc2n1CCC2C(=O)O (stereo not given) | inactive |
| NC1[C@H]2CN(c3nc4c(cc3F)c(=O)c(C(=O)O)cn4-c3ccc(F)cc3F)C[C@@H]12 (stereo not given in full) | inactive |
| CCN1CCCC1CNC(=O)c1cc(S(N)(=O)=O)ccc1OC (stereo not given) | inactive |
| CC[N+](CC)(CC)CC(=O)Nc1c(C)cccc1C | inactive |

| SMILES | Potency |
| --- | --- |
| COc1ccccc1CNCCCCCCNCCCCCCCCNCCCCCCNCc1ccccc1OC | inactive |
| CCc1cccc(N(C)C(N)=Nc2cccc3ccccc23)c1 | inactive |
| NC(=O)c1ccc2[nH]ccc2c1 | inactive |
| Nc1c2c(nc3ccccc13)CCCC2O (stereo not given) | inactive |
| OCCN1CCN(CCCN2c3ccccc3Sc3ccc(Cl)cc32)CC1 | inactive |
| NC[C@@H]1O[C@H](C23CC4CC(CC(C4)C2)C3)Cc2c1ccc(O)c2O | 23.9 µM (active) |
| CC1CCN(CC[C@H]2CCCN2S(=O)(=O)c2cccc(O)c2)CC1 | inactive |
| COC(=O)C1=CO[C@@H](O)[C@@H]2C(CO)=CC[C@H]12 | inactive |
| COc1cc2nc(N3CCN(C(=O)C4COc5ccccc5O4)CC3)nc(N)c2cc1OC (stereo not given) | inactive |
| C[C@@H](NCCc1ccc(O)cc1)[C@@H](O)c1ccc(O)cc1 | inactive |
| Cc1nc2n(c(=O)c1CCN1CCC(c3noc4cc(F)ccc34)CC1)CCCC2O (stereo not given) | inactive |
| CCOC(=O)N1CCN(/[N+]([O-])=N/Oc2ccc([N+](=O)[O-])cc2[N+](=O)[O-])CC1 | inactive |
| CNCCc1cnc(CCC(c2ccccc2)c2ccccc2)[nH]1 | inactive |
| O=C(O)CCC(=O)N1CCCC1C(=O)O (stereo not given) | inactive |
| COc1cc(/C=C(\C#N)C(=O)Nc2nnc(C(F)(F)F)s2)ccc1OCc1ccc(C(F)(F)F)cc1C(F)(F)F | inactive |
| CCCC1O[C@@H]2C[C@H]3[C@@H]4CCC5=CC(=O)C=C[C@]5(C)[C@H]4[C@@H](O)C[C@]3(C)[C@]2(C(=O)CO)O1 (stereo not given in full) | inactive |
| Nc1ncnc2c1ncn2[C@@H]1O[C@H](COP(=O)(O)CP(=O)(O)OP(=O)(O)O)[C@@H](O)[C@H]1O | inactive |
| O=c1[nH]ccc2c(O)cccc12 | inactive |
| CN1C2CCC1CC(OC(c1ccccc1)c1ccccc1)C2 (stereo not given) | inactive |
| O=C(O)CCCCCCCC(=O)O | inactive |
